We go through eight compounds from PubChem BioAssay (Tox21).

A short description of assay [1]: qHTS assay to identify small molecule agonists of the constitutive androstane receptor (CAR) signaling pathway - cell viability counter screen (AID 1224836). Note: nearly all actives have a fitted effect of over 45% in size. A digest of the protocol:
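HepG2 cells stably carrying hCAR and a CYP2B6-2.2kb reporter; 15-concentration compounds plus PK11195 (final 0.75 uM), 23 hr at 37 C/5% CO2. Viability read by CellTiter-Fluor fluorescence.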

Assay [2] in a line: qHTS assay to identify small molecule antagonists of the constitutive androstane receptor (CAR) signaling pathway - cell viability counter screen (AID 1224837). Note: nearly all actives have a fitted effect of over 45% in size. Note: potency is the fitted concentration of half-maximal effect. In outline: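 HepG2 cells stably carrying hCAR and CYP2B6-2.2kb reporter, stimulated with 50 nM CITCO and compounds at 15 concentrations for 23 h at 37 C. Viability measured by CellTiter-Fluor fluorescence.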
In general terms: Quantitative high-throughput screening tests each substance at several concentrations.

For assay [3], the target named is Nuclear receptor subfamily 1 group I member 3 (Homo sapiens) (UniProt Q14994). Briefly: qHTS assay to identify small molecule antagonists of the constitutive androstane receptor (CAR) signaling pathway (AID 1224838). Note: nearly all actives have a fitted effect of over 40% in size. Note: potency is the fitted concentration of half-maximal effect. A digest of the protocol:
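HepG2 cells stably carrying hCAR and a CYP2B6-2.2kb luciferase reporter, seeded 4 hrs before compound (15 concentrations). Stimulated with 50 nM CITCO for 24 hr at 37 C. ONE-Glo luminescence read after 30 min at room temperature.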

Assay [4] has the same target. Briefly: qHTS assay to identify small molecule agonists of the constitutive androstane receptor (CAR) signaling pathway (AID 1224839). Note: nearly all actives have a fitted effect of over 15% in size. Note: potency is the fitted concentration of half-maximal effect. A digest of the protocol:
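HepG2 cells stably co-transfected with hCAR and a CYP2B6-2.2kb luciferase reporter; compounds at 15 concentrations with 0.75 uM PK11195 present. After 24 hr at 37 C, luciferase read by ONE-Glo luminescence.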

The nature of assay [5]: qHTS assay to identify small molecule antagonists of the estrogen related receptor signaling pathway with the pleiotropic PPARgamma coactivator (PGC) from Tox21 10K library - cell viability counter screen (AID 1224840; active = well fitted cell-killing curve with a large enough effect in the repeat runs, not every such curve was filed as active; note: nearly all actives have a fitted effect of over 40% in size). A digest of the protocol: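 PGC/ERR cells (2,000/well) plated 6 h, then compound-treated for 17.5 h at 37 C. Viability measured by CellTiter-Fluor fluorescence after 30 min at 37 C, multiplexed with the pathway assay.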

Assay [6] can be described thus: qHTS assay to identify small molecule antagonists of the estrogen related receptor signaling pathway with the pleiotropic PPARgamma coactivator (PGC) from Tox21 10K library (AID 1224841; call rule not given here; note: actives are mostly falling curves and most rising ones were filed inactive; nearly all actives have a fitted effect of over 50% in size). In outline:
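PGC/ERR cell line, 2,000 cells/well, pre-incubated 6 hours at 37 C, then exposed to compounds for 18 hours at 37 C; luciferase read with One-Glo luminescence after 30 min at room temperature.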

For assay [7], the target named is Thyrotropin receptor (Homo sapiens) (UniProt P16473). As to the kind of experiment: qHTS assay to identify small molecule agonists of the thyroid stimulating hormone receptor (TSHR) signaling pathway (AID 1224843; calls by dose curve; note: nearly all actives have a fitted effect of over 45% in size). A digest of the protocol: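 TSHR-expressing HEK293 cells (800 per well) were exposed to compounds for 30 min at room temperature. cAMP was then detected by HTRF competition with cAMP-d2 and anti-cAMP cryptate, read after 1 h at room temperature. Fifteen concentrations, triplicate.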

The nature of assay [8]: qHTS assay to identify small molecule agonists of the hypoxia (HIF-1) signaling pathway (AID 1224846; active = well fitted activation curve with a large enough effect in the signal ratio in the repeat runs, not every such curve was filed as active; the % refers to the signal ratio). A digest of the protocol:
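HRE-bla ME-180 beta-lactamase reporter cells in medium with 0.5% dialyzed FBS, pre-incubated 5 h then exposed to compounds 17 h at 37C, 5% CO2; reporter induction read with CCF4-AM FRET substrate.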

Assay [9] can be described thus: qHTS assay to identify small molecule agonists of H2AX - cell viability counter screen (AID 1224847; calls by dose curve; note: top concentration of the series differs between compounds; nearly all actives have a fitted effect of over 30% in size). In outline: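 CHO-K1 cells plated overnight at 37C, then exposed 3 h at 37C to compounds at 15 concentrations (0.76% DMSO final). Viability by CellTiter-Glo luminescence after 30 min at room temperature.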
A short description of assay [10]: qHTS assay to identify small molecule antagonists of the estrogen related receptor (ERR) signaling pathway from Tox21 library (AID 1224848). Note: nearly all actives have a fitted effect of over 50% in size. Note: potency is the fitted concentration of half-maximal effect. In outline:
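Cells: ERR line, 2,000/well; 6 h preincubation 37 C/5% CO2. Cpd in DMSO via pin tool; 18 h, 37 C. ONE-Glo, 30 min RT, luminescence.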

Assay [11] is described as follows: qHTS RealTime-Glo MT Cell Viability Assay in HepG2 cells - 24 hour (AID 1224867). Note: nearly all actives have a fitted effect of over 50% in size. A digest of the protocol:
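Cells + NanoLuc/prosubstrate dispensed (600 cells/well) → 5 h at 37 C/5% CO2 → compounds in DMSO transferred → 40 h incubation at 37 C, luminescence read at 0, 8, 16, 24, 32, 40 h.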

The nature of assay [12]: A CellTox Green Cytotoxicity Assay to monitor cytotoxicity in HEK293 cells - 0 hour (AID 1224869). Note: nearly all actives have a fitted effect of over 50% in size. A digest of the protocol:
(§1)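 HEK293 cells, 600/well, were preincubated 5 hours and then exposed to compounds at 37 C for up to 40 hours. A cell-impermeant cyanine dye staining dead-cell DNA was read by fluorescence at 0, 8, 16, 24, 32 and 40 h time points.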

A short description of assay [13]: qHTS RealTime-Glo MT Cell Viability Assay in HepG2 cells - 40 hour (AID 1224870). Note: nearly all actives have a fitted effect of over 50% in size. In outline: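 HepG2 cells mixed with RealTime-Glo MT reagents (NanoLuc plus cell-permeant prosubstrate) were seeded at 600 cells/well, incubated 5 h at 37 C/5% CO2, then pinned with compounds in DMSO; nonlytic luminescence tracked viability during 40 h treatment.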
The nature of assay [14]: A CellTox Green Cytotoxicity Assay to monitor cytotoxicity in HEK293 cells - 40 hour (AID 1224871). Note: nearly all actives have a fitted effect of over 45% in size. A digest of the protocol: as §1
Assay [15] is described as follows: qHTS assay to identify small molecule agonists of the estrogen related receptor signaling pathway with the pleiotropic PPARgamma coactivator (PGC) from Tox21 10K library (AID 1224842). Note: nearly all actives have a fitted effect of over 15% in size. A digest of the protocol: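 PGC/ERR reporter cells (NTP line) were seeded 2,000 per well, rested 6 h at 37 C/5% CO2, then pin-dosed with compounds in DMSO for 18 h at 37 C; luciferase read by One-Glo luminescence after 30 min at room temperature.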

Assay [16] in a line: qHTS assay to identify small molecule agonists of the hypoxia (HIF-1) signaling pathway - cell viability counter screen (AID 1224844; calls by dose curve; note: nearly all actives have a fitted effect of over 50% in size). In outline: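 HRE-bla ME-180 cells, 2,000/well in 0.5% dialyzed FBS medium, treated 17 h at 37C with compounds. Viability read in the same wells as the bla reporter, by CellTiter-Glo luminescence after 30 min at room temperature.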
Assay [17] is described as follows: qHTS assay to identify small molecule agonists of H2AX (AID 1224845; active = well fitted activation curve with a large enough effect in the signal ratio in the repeat runs, not every such curve was filed as active; the % refers to the signal ratio). In outline: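 Wild-type CHO-K1 cells plated overnight, then exposed 3 hr at 37C to compounds at 15 concentrations (0.76% DMSO). Lysed, then HTRF anti-pH2AX(S139)-cryptate/anti-H2AX-d2 detection after 24 hr at room temperature; emissions 665 and 620 nm.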
Assay [18] can be described thus: qHTS assay to identify small molecule agonists of the estrogen related receptor (ERR) signaling pathway from Tox21 library (AID 1224849; calls by dose curve; note: nearly all actives have a fitted effect of over 15% in size). As to conditions: ERR reporter cell line, ONE-Glo luciferase, 18 h; at 92.4 µM (top of the series) unless noted. A digest of the protocol:
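ERR reporter cells (NTP line) pre-incubated 6 hours at 37 C, then exposed to compounds for 18 hours at 37 C. ONE-Glo luciferase luminescence was read after 30 minutes at room temperature.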

A short description of assay [19]: qHTS RealTime-Glo MT Cell Viability Assay in HEK293 cells - 32 hour (AID 1224868). In outline:
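Tox21 10K qHTS, HEK293, 600 cells/well, RealTime-Glo reagent co-dispensed with cells; 5 h preincubation, compound by pintool, 37 C, luminescence at 0–40 h.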

Assay [20] addresses Luciferin 4-monooxygenase (Photinus pyralis) (UniProt P08659). As to the kind of experiment: qHTS assay to identify small molecule inhibitors of firefly luciferase (AID 1224835). Note: nearly all actives have a fitted effect of over 25% in size. A digest of the protocol: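 Quantitative HTS format; KM concentrations of both substrates. Purified P. pyralis FLuc activity quantified from luminescence images.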

A number with no mark means an inactive call. Records with an inconclusive call do not appear. Activity calls are given as the source filed them. Unless noted, calls come from the whole dose curve; as a rule, active = well fitted curve in the direction sought with a large enough effect in the repeat runs; inconclusive = weak or mixed curves; inactive = no such curve, though single readings can be large; an effect the other way counts as inactive or inconclusive.
% is set by controls: 0 for no effect and ±100 for the full control effect.

Chain of Nuclear receptor subfamily 1 group I member 3 (Homo sapiens) (Q14994 whole entry, looked up): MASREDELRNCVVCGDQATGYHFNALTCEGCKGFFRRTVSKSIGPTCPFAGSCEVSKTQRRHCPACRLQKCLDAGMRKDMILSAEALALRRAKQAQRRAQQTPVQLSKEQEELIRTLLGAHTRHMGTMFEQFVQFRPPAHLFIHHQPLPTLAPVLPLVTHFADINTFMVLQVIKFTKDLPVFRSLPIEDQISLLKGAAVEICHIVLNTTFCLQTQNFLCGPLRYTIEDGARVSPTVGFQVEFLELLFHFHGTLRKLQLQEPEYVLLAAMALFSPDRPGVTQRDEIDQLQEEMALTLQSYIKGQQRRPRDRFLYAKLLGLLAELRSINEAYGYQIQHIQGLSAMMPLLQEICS
Chain of Luciferin 4-monooxygenase (Photinus pyralis) (P08659 whole entry, looked up): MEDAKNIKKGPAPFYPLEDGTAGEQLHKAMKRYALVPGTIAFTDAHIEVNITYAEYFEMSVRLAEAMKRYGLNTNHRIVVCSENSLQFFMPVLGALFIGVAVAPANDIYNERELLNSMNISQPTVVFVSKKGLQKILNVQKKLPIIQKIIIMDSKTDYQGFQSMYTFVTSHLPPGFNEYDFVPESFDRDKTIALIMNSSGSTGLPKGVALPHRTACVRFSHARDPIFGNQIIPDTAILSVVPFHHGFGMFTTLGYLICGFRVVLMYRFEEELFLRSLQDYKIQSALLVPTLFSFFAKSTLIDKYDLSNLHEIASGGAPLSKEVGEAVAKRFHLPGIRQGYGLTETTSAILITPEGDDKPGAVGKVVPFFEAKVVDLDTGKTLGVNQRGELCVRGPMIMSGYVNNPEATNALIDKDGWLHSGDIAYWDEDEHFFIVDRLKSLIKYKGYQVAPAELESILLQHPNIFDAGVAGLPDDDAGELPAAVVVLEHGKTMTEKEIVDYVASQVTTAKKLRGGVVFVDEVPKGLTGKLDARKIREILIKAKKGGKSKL
Chain of Thyrotropin receptor (Homo sapiens) (P16473 whole entry, looked up): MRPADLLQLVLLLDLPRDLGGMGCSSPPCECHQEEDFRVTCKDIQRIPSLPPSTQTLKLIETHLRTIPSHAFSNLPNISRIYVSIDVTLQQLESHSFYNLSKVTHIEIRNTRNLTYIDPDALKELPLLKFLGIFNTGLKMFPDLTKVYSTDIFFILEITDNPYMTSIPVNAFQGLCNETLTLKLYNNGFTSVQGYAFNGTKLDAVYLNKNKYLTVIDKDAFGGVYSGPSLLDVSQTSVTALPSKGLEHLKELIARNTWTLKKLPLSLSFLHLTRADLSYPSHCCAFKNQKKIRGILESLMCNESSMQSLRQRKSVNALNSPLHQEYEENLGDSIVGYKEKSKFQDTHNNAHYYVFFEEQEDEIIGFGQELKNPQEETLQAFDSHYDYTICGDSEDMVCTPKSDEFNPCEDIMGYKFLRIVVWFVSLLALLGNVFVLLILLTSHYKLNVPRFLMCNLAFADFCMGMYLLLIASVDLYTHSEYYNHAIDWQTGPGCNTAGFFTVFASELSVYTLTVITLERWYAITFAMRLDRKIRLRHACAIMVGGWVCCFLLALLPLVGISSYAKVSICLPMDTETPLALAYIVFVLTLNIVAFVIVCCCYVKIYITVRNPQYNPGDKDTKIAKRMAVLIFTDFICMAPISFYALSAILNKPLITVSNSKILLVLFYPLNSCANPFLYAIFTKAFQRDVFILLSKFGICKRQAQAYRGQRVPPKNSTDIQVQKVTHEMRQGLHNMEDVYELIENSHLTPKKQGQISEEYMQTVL

Take `COc1cc2c(cc1N)oc1ccccc12`: the Potency result in assay [1], in assay [2], in [3], in [5], in [6] and in [7] was “inactive” throughout. Also, the Potency entry in [9], in assay [10], in assay [11], in assay [12], in [13] and in assay [14] was “inactive” each time. Besides, the Potency in assay [4] is 31.3 µM (active). Moreover, the compound was called inactive in assay [8].

Consider `CO[Si](C)(C)OC`, for which the Potency result in [1], in assay [2], in assay [3], in [4], in [5] and in assay [6] was “inactive” each time. The Potency result in assay [15], in assay [7], in assay [16], in assay [17], in assay [9] and in assay [10] was “inactive” throughout. Also, the Potency result in [11], in assay [19], in assay [13] and in assay [14] was “inactive” throughout. In assay [8], the result was inactive. The activity change, positive = activation in assay [18] is 4.8%.

On to `NS(=O)(=O)c1cc(-c2nn[nH]n2)c(NCc2cccs2)cc1Cl`, for which the Potency result in assay [20], in assay [4], in assay [5], in assay [7], in [17] and in assay [11] was “inactive” in each case. Moreover, the Potency result in [19], in assay [12], in assay [13] and in [14] was “inactive” each time. Further, the result in assay [8] was inactive.

On to `COC(=O)/C=C(/C)N`, for which the Potency entry in assay [1], in assay [2], in assay [3], in assay [4], in assay [5] and in [6] was “inactive” throughout. The Potency result in [15], in assay [7], in [16], in [17], in [9] and in [10] was “inactive” in each case. For the same compound, the Potency result in [11], in [19], in [13] and in assay [14] was “inactive” throughout. Besides, the call in assay [8] was inactive. Further, the activity change, positive = activation in [18] is 7.53% [at 42.5 µM].

Turning to `O=C(C(Cl)Cl)N1CCOC12CCCCC2`, the Potency result in assay [20], in assay [3], in [5], in assay [6], in assay [15] and in assay [7] was “inactive” in each case. Moreover, the Potency entry in assay [16], in assay [17], in assay [9], in assay [10], in assay [11] and in assay [19] was “inactive” throughout. For the same compound, the Potency result in assay [12], in assay [13] and in assay [14] was “inactive” throughout. For the same compound, the outcome in assay [8] was inactive. Also, the activity change, positive = activation in assay [18] is -5.71%.

As to `CCCCNC(=S)NCCCC`, the Potency result in assay [20], in [4], in assay [15], in [7], in assay [17] and in assay [11] was “inactive” in each case. Also, the Potency result in [12], in assay [13] and in assay [14] was “inactive” each time. Also, the figures for the Potency in assay [2], in assay [3] and in assay [10] were 48.6 µM (active), 48.6 µM (active) and 68.6 µM (active), respectively. For the same compound, the result in assay [8] was inactive. In assay [18], the activity change, positive = activation is -66.6%.

Take `OC[C@H]1O[C@@H](O[C@H]2[C@H](O)[C@@H](O)[C@H](O)O[C@@H]2CO)[C@H](O)[C@@H](O)[C@H]1O`: the Potency entry in [1], in [2], in [3], in [4], in assay [5] and in [6] was “inactive” in each case. The Potency entry in [15], in assay [7], in assay [16], in assay [9], in assay [10] and in assay [11] was “inactive” in each case. In addition, the Potency entry in assay [19], in assay [12], in assay [13] and in assay [14] was “inactive” throughout. For the same compound, the outcome in assay [8] was inactive. Moreover, the activity change, positive = activation in [18] was 4.49%.

For the compound `CCC(=O)O[C@]1(C(=O)SCF)[C@H](C)C[C@H]2[C@@H]3C[C@H](F)C4=CC(=O)C=C[C@]4(C)[C@@]3(F)[C@@H](O)C[C@@]21C`, the Potency entry in assay [20], in assay [2], in [3], in [5], in assay [6] and in assay [7] was “inactive” throughout. Further, the Potency entry in [16], in assay [17], in assay [9], in assay [10], in assay [11] and in assay [19] was “inactive” throughout. Further, the Potency result in [12], in [13] and in assay [14] was “inactive” in each case. In [18], the activity change, positive = activation was -0.0041% [at 42.5 µM].
